PubChem BioAssay (Tox21)
Values joined by “and” are separate entries in the source; they are usually repeats but may differ in a detail not shown here. Equal values may be shown once. Records with an inconclusive call do not appear. Where a call stands in place of a potency, no number is given. Some compounds were tested as several samples or in several runs, with calls that do not always agree. Active and inactive are the calls of the source. Calls follow the shape of the dose curve; as a rule, active = well fitted curve in the direction sought with a large enough effect in the repeat runs; inconclusive = weak or mixed curves; inactive = no such curve, though single readings can be large; an effect the other way counts as inactive or inconclusive.

Assay: qHTS RealTime-Glo MT Cell Viability Assay in HEK293 cells - 32 hour (AID 1224868); also: potency is read from the fitted curve at half-maximal effect; as to activity change, negative = cytotoxic: top concentration of the series differs between compounds
Conditions: RealTime-Glo luminescence; series mostly up to 76.8 µM; activity change, negative = cytotoxic: at the top concentration
Summary of the method: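 Viability tracked continuously by luminescence as live cells reduce a prosubstrate for NanoLuc; HEK293 cells preincubated 5 h, compound-treated at 37 C, and read at 0, 8, 16, 24, 32 and 40 h.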
Also: nearly all actives have a fitted effect of over 50% in size.

Row | SMILES | Potency | activity change, negative = cytotoxic
1 | CC(C)CC(=O)CC(C)C | inactive | –
2 | Cc1cccc(O)c1 | inactive | –
3 | CCC(O)OC(O)CC (centres undefined) | inactive | –
4 | CCCCCCCCCCCCCCCO | – | -2.15% (inactive)
5 | O=C(CC(C(=O)OC1CCCCC1)S(=O)(=O)O)OC1CCCCC1 (centres undefined) | inactive | –
6 | N[C@@H](Cc1cc(I)c(Oc2cc(I)c(O)c(I)c2)c(I)c1)C(=O)O | inactive | –
7 | CCc1cccc(C)c1N | inactive | –
8 | ON=C1CCCCC1 | inactive | –
9 | CCCCCCCCCCCCc1ccccc1 | inactive | –
10 | CCCCCC1=CCCC1=O | inactive | –
11 | CC(C)(N)CO | inactive | –
12 | O=c1[nH]nnc2ccccc12 | inactive | –
13 | COS(C)(=O)=O | inactive | –
14 | O=P(OC(CCl)CCl)(OC(CCl)CCl)OC(CCl)CCl | 24.4 µM (active) and 49 µM (active) | –
15 | COc1ccc(Nc2ccccc2)c(C)c1 | – | 0.927% (inactive)
16 | C=C(C)C(=O)O[C@H]1C[C@@H]2CC[C@@]1(C)C2(C)C | 15.4 µM (active) and inactive | –
17 | CN(C)CCOCCN(C)C | inactive | –
18 | CN(C)CCCN | inactive | –
19 | Nc1ccccc1[N+](=O)[O-] | inactive | –
20 | O=C(O)CCCC[C@@H]1SC[C@@H]2NC(=O)N[C@@H]21 | inactive | –
21 | CCCCC(CC)COC(=O)CS (centres undefined) | inactive and 17.4 µM (active) | –
22 | CSCCC=O | – | 3.61% (inactive)
23 | c1ccc2c(c1)ccc1ccccc12 | – | -14.9% (inactive)
24 | Cc1cccnc1 | inactive | –

Assay: A CellTox Green Cytotoxicity Assay to monitor cytotoxicity in HEK293 cells - 0 hour (AID 1224869)
Conditions: CellTox Green fluorescence; series mostly up to 76.8 µM; cytotoxicity: at the top concentration
Summary of the method: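 Real-time, in one plate: 600 HEK293 cells/well with dead-cell DNA dye, pinned compound after 5 h, 37 C incubation over 40 h; viable cells give no appreciable fluorescence.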

Row | SMILES | outcome | cytotoxicity
25 | CCCCC(CC)COC(=O)C(C#N)=C(c1ccccc1)c1ccccc1 (centres undefined) | inactive | –
26 | OCCOCCOCCO | inactive | –
27 | CC(C)CC(=O)CC(C)C | inactive | –
28 | Nc1cc([N+](=O)[O-])ccc1O | inactive | –
29 | Cc1cccc(O)c1 | inactive | –
30 | CCC(O)OC(O)CC (centres undefined) | inactive | –
31 | CCCCCCCCCCCCCCCO | inactive | –
32 | O=C(CC(C(=O)OC1CCCCC1)S(=O)(=O)O)OC1CCCCC1 (centres undefined) | inactive | –
33 | C[C@H]1C[C@@H]2[C@H]([C@@H](O)C[C@@]3(C)[C@H]2CC[C@]3(O)C(=O)CO)[C@@]2(C)C=CC(=O)C=C12 | inactive | –
34 | N[C@@H](Cc1cc(I)c(Oc2cc(I)c(O)c(I)c2)c(I)c1)C(=O)O | inactive | –
35 | O=C(Oc1ccccc1)c1ccccc1 | inactive | –
36 | CCc1cccc(C)c1N | inactive | –
37 | ON=C1CCCCC1 | inactive | –
38 | Fc1ccc(Br)cc1 | inactive | –
39 | CCCCCCCCCCCCc1ccccc1 | inactive | –
40 | CCCCCC1=CCCC1=O | inactive | –
41 | CC(C)(N)CO | inactive | –
42 | OCC(CO)(CBr)CBr | inactive | –
43 | CC(=O)CC(=O)Nc1ccccc1C | inactive | –

Row | SMILES | outcome | cytotoxicity
44 | CCC(O)OCCCOC (centres undefined) | inactive | –
45 | O=c1[nH]nnc2ccccc12 | inactive | –
46 | OC[C@H]1O[C@@](CO)(O[C@H]2O[C@H](CO)[C@@H](O)[C@H](O)[C@H]2O)[C@@H](O)[C@@H]1O | inactive | –
47 | COS(C)(=O)=O | inactive | –
48 | COCCCOc1ccnc(CS(=O)c2nc3ccccc3[nH]2)c1C (centres undefined) | inactive | –
49 | O=P(OC(CCl)CCl)(OC(CCl)CCl)OC(CCl)CCl | inactive | –
50 | COc1ccc(Nc2ccccc2)c(C)c1 | inactive | –
51 | CC1=C(C)S(=O)(=O)CCS1(=O)=O | inactive | –
52 | C=C(C)C(=O)O[C@H]1C[C@@H]2CC[C@@]1(C)C2(C)C | inactive | –
53 | CN(C)CCOCCN(C)C | – | -3.62% (inactive)
54 | CN(C)CCCN | inactive | –
55 | Nc1ccccc1[N+](=O)[O-] | inactive | –
56 | O=C(O)c1ccccc1C(c1ccc(O)cc1)c1ccc(O)cc1 | inactive | –
57 | CC[C@H](C)C(=O)O[C@H]1C[C@@H](C)C=C2C=C[C@H](C)[C@H](CC[C@@H]3C[C@@H](O)CC(=O)O3)[C@H]21 | inactive | –
58 | O=C(O)CCCC[C@@H]1SC[C@@H]2NC(=O)N[C@@H]21 | inactive | –
59 | CCCCC(CC)COC(=O)CS (centres undefined) | inactive | –
60 | CSCCC=O | inactive | –
61 | c1ccc2c(c1)ccc1ccccc12 | inactive | –
62 | Cc1cccnc1 | inactive | –

Assay: qHTS RealTime-Glo MT Cell Viability Assay in HepG2 cells - 40 hour (AID 1224870)
Conditions: RealTime-Glo luminescence; series mostly up to 76.8 µM; activity change, negative = cytotoxic: at the top concentration
Summary of the method: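 HepG2 cells mixed with RealTime-Glo MT reagents (NanoLuc plus cell-permeant prosubstrate) were seeded at 600 cells/well, incubated 5 h at 37 C/5% CO2, then pinned with compounds in DMSO; nonlytic luminescence tracked viability during 40 h treatment.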

Row | SMILES | outcome | activity change, negative = cytotoxic
63 | CCCCC(CC)COC(=O)C(C#N)=C(c1ccccc1)c1ccccc1 (centres undefined) | inactive | –
64 | OCCOCCOCCO | inactive | –
65 | CC(C)CC(=O)CC(C)C | inactive | –
66 | Nc1cc([N+](=O)[O-])ccc1O | inactive | –
67 | Cc1cccc(O)c1 | inactive | –
68 | CCC(O)OC(O)CC (centres undefined) | inactive | –
69 | CCCCCCCCCCCCCCCO | inactive | –
70 | O=C(CC(C(=O)OC1CCCCC1)S(=O)(=O)O)OC1CCCCC1 (centres undefined) | inactive | –
71 | C[C@H]1C[C@@H]2[C@H]([C@@H](O)C[C@@]3(C)[C@H]2CC[C@]3(O)C(=O)CO)[C@@]2(C)C=CC(=O)C=C12 | inactive | –
72 | N[C@@H](Cc1cc(I)c(Oc2cc(I)c(O)c(I)c2)c(I)c1)C(=O)O | inactive | –
73 | O=C(Oc1ccccc1)c1ccccc1 | inactive | –
74 | CCc1cccc(C)c1N | inactive | –
75 | ON=C1CCCCC1 | inactive | –
76 | Fc1ccc(Br)cc1 | inactive | –
77 | CCCCCCCCCCCCc1ccccc1 | inactive | –
78 | CCCCCC1=CCCC1=O | inactive | –
79 | CC(C)(N)CO | inactive | –
80 | OCC(CO)(CBr)CBr | inactive | –
81 | CC(=O)CC(=O)Nc1ccccc1C | inactive | –

Row | SMILES | outcome | activity change, negative = cytotoxic
82 | CCC(O)OCCCOC (centres undefined) | inactive | –
83 | O=c1[nH]nnc2ccccc12 | inactive | –
84 | COS(C)(=O)=O | inactive | –
85 | COCCCOc1ccnc(CS(=O)c2nc3ccccc3[nH]2)c1C (centres undefined) | inactive | –
86 | O=P(OC(CCl)CCl)(OC(CCl)CCl)OC(CCl)CCl | inactive | –
87 | COc1ccc(Nc2ccccc2)c(C)c1 | inactive | –
88 | CC1=C(C)S(=O)(=O)CCS1(=O)=O | inactive | –
89 | C=C(C)C(=O)O[C@H]1C[C@@H]2CC[C@@]1(C)C2(C)C | inactive | –
90 | CN(C)CCOCCN(C)C | inactive | –
91 | CN(C)CCCN | inactive | –
92 | Nc1ccccc1[N+](=O)[O-] | inactive | –
93 | O=C(O)c1ccccc1C(c1ccc(O)cc1)c1ccc(O)cc1 | inactive | –
94 | CC[C@H](C)C(=O)O[C@H]1C[C@@H](C)C=C2C=C[C@H](C)[C@H](CC[C@@H]3C[C@@H](O)CC(=O)O3)[C@H]21 | – | -20.6% (inactive)
95 | O=C(O)CCCC[C@@H]1SC[C@@H]2NC(=O)N[C@@H]21 | inactive | –
96 | CCCCC(CC)COC(=O)CS (centres undefined) | inactive | –
97 | CSCCC=O | inactive | –
98 | c1ccc2c(c1)ccc1ccccc12 | inactive | –
99 | Cc1cccnc1 | inactive | –
